Fh CTSL1 inh = counter-screen for PFM18AAP inhibitors: inhibitors of F. hepatica cathepsin L1; recombinant F. hepatica cathepsin L1, Z-Leu-Arg-MCA fluorescence; inhibition, % at 5.96 µM; hit rate 0.49% among 300,000;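 active = inhibition above the mean of all tested compounds plus 3 SD, set per screening campaign, cut at about 17% in these data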;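 note: 0% = plate median of test compound wells and 100% = 1 µM Z-Phe-Ala-diazomethylketone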
A3G deaminase = inhibitors of human APOBEC3G DNA deaminase | Q9HC16 | recombinant A3G, ssDNA deamination FAM/TAMRA fluorescence | inhibition, % at 20 µM | hit rate 0.28% among 330,000;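 active = inhibition of at least 40% at 20 µM, with no more than 30% in the related APOBEC3A deaminase screen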;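 note: plate controls were DMSO wells with A3G for no effect and wells lacking A3G enzyme for full effect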
Target sequence (Q9HC16 whole entry, looked up): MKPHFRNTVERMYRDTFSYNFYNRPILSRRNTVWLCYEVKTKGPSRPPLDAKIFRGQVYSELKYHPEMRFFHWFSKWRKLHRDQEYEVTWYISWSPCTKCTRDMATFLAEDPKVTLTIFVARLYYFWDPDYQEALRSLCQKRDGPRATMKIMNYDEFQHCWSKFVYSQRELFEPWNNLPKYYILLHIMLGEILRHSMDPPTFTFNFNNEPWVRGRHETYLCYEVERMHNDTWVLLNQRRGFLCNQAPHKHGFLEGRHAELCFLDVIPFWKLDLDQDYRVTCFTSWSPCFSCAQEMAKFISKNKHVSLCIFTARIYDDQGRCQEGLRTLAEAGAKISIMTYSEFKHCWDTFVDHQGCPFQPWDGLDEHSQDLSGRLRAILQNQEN
sPLA2-III inh = Inhibits HGIII-sPLA2 liposome hydrolysis, primary screen. AID 743126. hit rate 0.56% among 370,000. inhibition, % at 12.2 µM. Q9NZ20. QFRET BODIPY PC-A2 liposome hydrolysis, fluorescence;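 active = inhibition above mean plus 3 SD of compounds lying within the high and low control bounds, cut at about 19% in these data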;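 note: 0% = median of test compound wells and 100% = no enzyme DMSO wells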
NALP1 inh = blocks the NALP1 inflammasome reconstituted in yeast; inhibition, % at 10 µM; hit rate 0.61% among 280,000; S. cerevisiae NALP1/ASC/caspase-1 growth, X-gal OD620, 72 h; in the data active = inhibition mostly above about 24%, no sharp cut-off; inactive = mostly below about 32%
A3A deaminase = human APOBEC3A DNA deaminase inhibition. P31941. hit rate 0.41% among 330,000. inhibition, % at 20 µM. recombinant A3A, FAM/TAMRA ssDNA deamination fluorescence;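 active = at least 40% inhibition at 20 µM here, with at most 30% in a related deaminase screen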;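 note: plate controls were A3A with DMSO for no effect and wells lacking A3A enzyme for full effect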
* hit, by the source's call; · = no result shown. Compounds with a hit are over-represented: about 2% of the library has one in this group of screens.

SMILES	Fh CTSL1 inh	A3G deaminase	sPLA2-III inh	NALP1 inh	A3A deaminase
COc1ccc(S(=O)(=O)N2CCCC(C(=O)NCc3ccncc3)C2)cc1Cl (stereo not given)	8	-4	0	26*	-1
Cc1cc(C)cc(N2C(=O)C3C4C=CC(C4)C3C2=O)c1 (stereo not given)	3	-9	-11	38*	35
Cc1ccc(NC2=C/C(=N/S(=O)(=O)c3cccs3)c3ccccc3C2=O)cc1	60*	-4	-4	17	7
Cc1ccc(CNC(=O)[C@H](C)NC(=O)C2CCN(C(=O)[C@@H](N)CC(C)C)CC2)cc1	-3	-12	20*	17	-3
Cc1cc(O)c(/C=N/Nc2ccc(Cl)cc2)c(=O)o1	1	32	-8	9	6
NC(=O)c1c(NC(=O)CN2C(=O)NC(Cc3ccccc3)C2=O)sc2c1CCC2 (stereo not given)	6	18	-7	42*	14
NC(=S)N/N=C1\CCOc2ccc(F)cc21	18*	-4	11	30	-3
O=C(c1cnn2ccccc12)N(Cc1ccco1)C1CCCC1	47*	-9	0	-14	-8
O=C1NCCN1C(=O)c1cccc(Cl)c1	19*	-1	4	3	-3
COC(=O)[C@]12C[C@H](CC(=O)NCCCN3CCCC3=O)C(=O)N(CCc3ccc(OC)c(OC)c3)C1=C[C@H](C1CCCC1)O[C@@H]2C	·	·	0	·	·
Cc1cc(NCc2ccncc2)ccc1Br	1	-5	6	17	-2
c1ccc(N2CCN(c3cnc4ccccc4n3)CC2)cc1	2	29	2	39*	10
Cc1ccc(CNC(=O)O[C@H]2CC[C@@]34CCCN3C(=O)CCC[C@H]4[C@H]2C)cc1	·	·	0	·	·
Cc1cccc(-c2nnc(SCC(=O)NC3CC3)n2C)c1	-1	-7	1	28*	-5
CCOC(=O)N1CCN(C(=O)C[C@H]2C[C@@]3(C(=O)OC)C(=C[C@H](C(C)C)O[C@@H]3C3CC3)N(CCC3=CCCCC3)C2=O)CC1	·	·	-11	·	·
CCOC(=O)c1ccccc1NS(=O)(=O)c1ccc(OCC)cc1	3	3	-10	30*	6
Cn1c(=O)c2ccccc2n2c(CCl)nnc12	28*	-11	-1	16	-4
O=C(Cc1ccccc1)NC1CCCCN(Cc2ccc(Cl)cc2)C1=O (stereo not given)	·	·	0	·	·
O=C(Nc1cc(S(=O)(=O)N2CCOCC2)ccc1O)c1ccc(S(=O)(=O)N2CCCCC2)cc1	·	-5	-22	·	0
COC(=O)c1ccccc1NC1=C/C(=N\S(=O)(=O)c2cccs2)c2ccccc2C1=O	52*	-2	3	11	4
CSCC[C@H](NC(=O)OC(C)(C)C)c1nnc(SCC(=O)Nc2ccc(C)cc2C)o1	68*	-5	-3	-5	-2
O=C(CCc1ccccc1)N[C@H]1[C@H](O)CCC[C@@]12C(=O)N(Cc1ccccc1)c1ccc(-c3ccccc3)cc12	·	·	-24	·	·
CCOC(=O)N1[C@@H]2C=C(C)[C@@H]2[C@@H]2[C@@H](C)C(=O)N21	18*	-7	-6	15	-5
Nn1c(SCC(=O)NC2CCCCC2)nnc1-c1cc(-c2ccc(F)cc2)n[nH]1	·	·	-4	·	·
CC(C)C[C@@H]1COc2cc(Br)ccc2S(=O)(=O)N1Cc1cn(CCC2OCCO2)nn1	·	·	3	·	·
SMILES	Fh CTSL1 inh	A3G deaminase	sPLA2-III inh	NALP1 inh	A3A deaminase
O=C1C2CC=C(Cl)CC2C(=O)N1CCN1CCOCC1 (stereo not given)	-5	-3	10	11	-2
O=C(/C=C/c1ccccc1)NCCC1=CCCCC1	-5	3	0	51*	0
Oc1oc(-c2ccc(Br)cc2)nc1/C=N/c1ccccn1	23*	-4	8	9	-2
O=C(CCc1ccccc1)N[C@H]1[C@@H](OC(=O)c2cccnc2)CCC[C@]12C(=O)N(Cc1ccccc1)c1ccccc12	·	·	9	·	·
O=C(NCc1ccco1)C(Cc1ccccc1)N1C(=O)C2C3C=CC(C3)C2C1=O (stereo not given)	20*	-8	-14	7	-4
Cc1ccc(C)c(OCc2cc(C(=O)NC3CCN(Cc4ccccc4)CC3)no2)c1	2	-2	-12	19	-1
C=CCNC(=O)N1CCC(c2nc3ccc(Cl)cc3[nH]2)CC1	·	·	4	·	·
COc1cc(/C=N/NC(N)=S)ccc1OC(=O)c1ccc(C)cc1	66*	-4	0	14	-3
